Bioassay records deposited in PubChem BioAssay by National Center for Advancing Translational Sciences (NCATS).
In the library only some 12% were active in any assay of this set; here they are far more common.
G9a inh: blocks human histone lysine methyltransferase G9a; G9a H3K9 monomethylation, AlphaScreen, 2 h; Q96KQ7; AID 504332; 350,000 compounds, 8.8% hits; Potency, µM (top dose mostly 102 µM), for inactives: at the top dose activity, negative = inhibition, usual class: inhibitors; note: % is set by controls: 0 for no effect and ±100 for the full control effect; nearly all actives have a fitted effect of over 75% in size
Target sequence (Q96KQ7 913-1193 limits assumed): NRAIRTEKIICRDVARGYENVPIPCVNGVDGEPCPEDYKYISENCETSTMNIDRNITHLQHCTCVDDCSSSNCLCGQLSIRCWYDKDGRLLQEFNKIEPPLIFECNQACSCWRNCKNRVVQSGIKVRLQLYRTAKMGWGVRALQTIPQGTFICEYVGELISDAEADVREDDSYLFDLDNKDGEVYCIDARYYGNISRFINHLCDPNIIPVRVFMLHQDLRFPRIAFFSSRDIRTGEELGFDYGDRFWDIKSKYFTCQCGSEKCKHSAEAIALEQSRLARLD
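Compounds were preincubated with 20 nM G9a for 15 min, after which biotinylated H3K9 peptide (500 nM) and SAM (20 uM) started a 2 h room-temperature reaction. Monomethylated product was quantified by antibody-based AlphaScreen chemiluminescence.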
BAZ2B block: BAZ2B (human) inhibition; Q9UIF8; AlphaScreen BAZ2B-H3K14Ac peptide displacement; Potency, µM (series often up to 114 µM), for inactives: at the top dose activity change, negative = inhibition, usual class: inhibitors; 360,000 compounds, 4.4% hits; AID 504333; note: % is set by controls: 0 for no effect and ±100 for the full control effect; nearly all actives have a fitted effect of over 60% in size
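AlphaScreen displacement: compounds (up to 110uM) incubated 30 min at room temperature with a preformed 50 nM BAZ2B/50 nM biotinylated H3K14Ac peptide complex in PBS pH 7.4 with Tween-20. Donor and acceptor beads at 10 ug/mL final added, 20 min light-protected before reading.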
HP1b chromo inh: HP1-beta chromodomain-methylated histone interaction inhibition | AID 540317 | 390,000 compounds, 0.56% hits | P83916 | Potency, µM (top dose mostly 114 µM), without a hit: at the highest dose activity change, negative = inhibition, hits mostly inhibitors | AlphaScreen HP1-beta / biotin-H3K9me3 peptide binding; note: nearly all actives have a fitted effect of over 70% in size
Target sequence (P83916 whole entry, looked up): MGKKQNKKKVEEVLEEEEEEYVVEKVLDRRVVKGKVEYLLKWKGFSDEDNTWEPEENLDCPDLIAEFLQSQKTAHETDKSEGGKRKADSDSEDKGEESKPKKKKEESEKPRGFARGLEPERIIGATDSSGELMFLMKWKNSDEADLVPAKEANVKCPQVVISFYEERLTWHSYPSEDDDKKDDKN
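AlphaScreen: HP1-beta (50 nM) preformed 30 min with biotin-H3(1-18)K9me3 peptide (50 nM) in PBS pH 7.4, 0.01% Tween-20. Compound added for 30 min at RT, then streptavidin donor/nickel chelate acceptor beads (10 ug/mL) for 30 min.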
L3MBTL1 inh: blocks human L3MBTL1. Q9Y468. AlphaScreen L3MBTL1–H3K9me1 peptide binding. Potency, µM (top dose mostly 57.1 µM), for the others: top-dose activity, negative = inhibition, actives largely listed as inhibitors. 230,000 compounds, 0.66% hits. AID 485360; note: % is set by controls: 0 for no effect and ±100 for the full control effect; nearly all actives have a fitted effect of over 60% in size
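AlphaScreen assay: L3MBTL1 (50 nM final) was preincubated 30 min at room temperature with biotinylated H3(1-15)K9me1 peptide (75 nM final), then 30 min with library compounds; streptavidin donor and nickel chelate acceptor beads (10 ug/mL final) added, 30 min dark.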
Sfp inh: inhibitors of Bacillus subtilis Sfp phosphopantetheinyl transferase; Q9F4F7; Biochemical Sfp PPTase activity, qHTS; Potency, µM, without a hit: largest response in the series, negative = inhibition, usual class: inhibitors; 310,000 compounds, 3.5% hits;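 note: the enzyme is Sfp with the accession as filed and its product quenches rhodamine fluorescence; 0% = enzyme reaction without inhibitor and -100% = no enzyme wells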
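Step 1, compound plus 15 nM Sfp-PPTase, 15 min, room temperature. Step 2, add rhodamine-CoA (5 uM) and BHQ-2-YbbR (12.5 uM). Step 3, read 525/598 nm fluorescence at 0 and 30 min.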
JMJD2A Tudor: inhibitors of human JMJD2A Tudor domain | AlphaScreen JMJD2A-Tudor / H3K4me3 peptide binding | O75164 | AID 504339 | Potency, µM (doses to about 114 µM), for the others: at the highest dose activity change, negative = inhibition, actives largely listed as inhibitors | 390,000 compounds, 4.4% hits; note: % is set by controls: 0 for no effect and ±100 for the full control effect; nearly all actives have a fitted effect of over 50% in size
* marks the source's active call; other numbers are inactive results; ? = inconclusive; / = not tested or not shown; ! = a repeat was not active; [ ] = remark or other dose. Calls come from the whole dose curve; as a rule, active = well fitted curve in the direction sought with a large enough effect; inconclusive = small, poorly fitted or top-dose-only effect, or another doubt; inactive = no such curve, though single readings can be large; an effect the other way counts as inactive or inconclusive. Potency is the fitted concentration of half-maximal effect.

SMILES | G9a inh | BAZ2B block | HP1b chromo inh | L3MBTL1 inh | Sfp inh | JMJD2A Tudor
Cc1nnc(N2CCN(c3ccccc3F)CC2)c2c1nnn2Cc1ccccc1Cl | 2%[59 µM] | -2% | 36% | / | / | -17%
Cc1c(NC(=O)Cc2ccc(Cl)cc2)cccc1-c1nc2cccnc2s1 | ? | -37% | -17% | / | / | -23%
O=C(Nc1ccc(Cl)cc1F)c1cc(S(=O)(=O)NCc2ccc3c(c2)OCO3)ccc1F | -26%[59 µM] | -1% | 5% | / | / | -24%
O=C(O)c1ccc(N/N=C/C2=Cc3ccccc3OC2)cc1 | 50µM* | -37% | -10% | -21% | -4% | -29%[11.4 µM]
CCN(CC(=O)Nc1ccc(OC)cc1)C(=O)CCS(=O)(=O)c1ccc(C)cc1 | 90% | 7% | 46% | / | 4% | -1%
COc1ccc(Cn2c(SCc3ccccc3C)nc3cc(OC)c(OC)cc3c2=N)cc1 | 40µM* | ? | / | -3% | 1.3µM* | /
CCCCN(C)CCNC(=O)c1cc(=O)[nH]c2ccc(S(=O)(=O)N3CCCCCC3)cc12 | 6%[59 µM] | -2% | 21% | / | / | -20%
CCOc1ccc(NC(=O)CN2C(=O)C3(SCC(=O)N3c3ccc(F)cc3)c3ccccc32)cc1 (configuration not stated) | -31%[59 µM] | 0%[57.1 µM] | 24% | / | / | -20%
NC(Cc1ccc(Oc2ccc(O)cc2)cc1)C(=O)O (configuration not stated) | 6% | 6% | / | -1% | 0% | /
Cc1ccccc1OCC(=O)N/N=C/c1cccc2cccnc12 | / | 40µM* | 14% | / | -3% | 50µM*
Cc1ccc(N2CCN(S(=O)(=O)c3ccc(-n4cnnn4)cc3)CC2)c(C)c1 | -8% | -11% | 23% | / | 5% | -12%
Cc1cc(F)c(Nc2ncnc3cc(OCc4ccccc4)ccc23)cc1O | ? | / | / | / | 7% | /
NC(=O)C1CCN(c2nc(-c3ccc(F)cc3)cs2)CC1 | -24%[12.7 µM] | 56µM*! | 29% | ? | / | -18%
CC(C)Cc1nn2c(=O)cc(COC(=O)c3ccc(NC(=O)CCc4ccccc4)cc3)nc2s1 | ? | -1% | 0% | / | / | -31%
O=C(CCCc1nc2ccccc2s1)N1CCN(c2ccccc2)CC1 | ? | -30% | 9% | -11% | 45µM* | -20%
COc1ccccc1CNCc1cc(Br)ccc1OC | 8.9µM* | 56µM* | -33% | / | 63µM* | ?
Cc1ccc2[nH]c(=O)c(CNC(C)(C)C)cc2c1 | ? | -28% | 14% | 2% | 5.6µM* | 0%
CN(C)c1ccc(C(CNC(=O)c2ccccc2)N2CCc3ccccc32)cc1 (configuration not stated) | 13µM* | 11µM* | ? | / | / | 13µM*
Cc1n[nH]c(=O)c2c(NC(=O)COC(=O)c3cccc(OC(F)F)c3)oc(C)c12 | 10µM* | 15% | 44% | 4% | / | -10%
Cc1ccc(NS(=O)(=O)c2ccc3c(c2)N(C)C(=O)CC(=O)N3C)cc1Cl | -22%[59 µM] | -28% | 26% | / | / | -21%
CN(C)C1C(=O)C(C(N)=O)=C(O)[C@@]2(O)C(=O)C3=C(O)c4c(O)ccc(Cl)c4[C@@H](O)C3C[C@@H]12 (some centres not stated) | 35µM* | / | / | / | / | /
Cc1nc2c(C(=O)NCc3ccc4c(c3)OCO4)c[nH]n2c(=O)c1Cl | 7%[59 µM] | -33% | 9% | 7% | 45µM* | -15%
CCOc1cc([N+](=O)[O-])cc2c1C(=O)Nc1ccccc1O2 | 1% | -9% | 6% | / | 13% | -30%
Cc1ccc(N2C(=O)C3Sc4[nH]c(=O)sc4C(c4ccccc4)C3C2=O)cc1 (configuration not stated) | 51%[0.501 µM] | 50µM* | 6% | -6% | -4% | -34%
Cn1ccnc1Sc1cc(NCCCO)c([N+](=O)[O-])c2nonc12 | 56µM* | -8% | 3% | 17% | ? | -16%
SMILES | G9a inh | BAZ2B block | HP1b chromo inh | L3MBTL1 inh | Sfp inh | JMJD2A Tudor
CCOC(=O)c1sc2nc3c(SCC(=O)O)cc(C(=O)c4cc(F)ccc4O)cn3c(=O)c2c1C | 79µM* | 35µM* | ? | -22% | ? | 40µM*
COc1ccc(-c2cc(C(F)(F)F)nc(SCC(=O)N3CCCCC3)n2)cc1 | 12%[59 µM] | 9% | 44% | / | / | -8%
Nc1nc(SCC(=O)c2cc3ccccc3o2)n[nH]1 | ? | -38% | ? | -21% | 22µM* | ?
CCOC(=O)C1CCCN(C(=O)c2[nH]c3ccccc3c2Sc2ccc(Cl)cc2)C1 (configuration not stated) | 8.9µM* | ? | 22% | / | / | -33%
Cc1cc(=O)n2nc(N(C)CC(=O)NCc3ccccc3C)sc2n1 | 0%[59 µM] | 1% | 21% | / | / | -4%
COc1ccc2oc(C)c(C(=O)NN)c2c1 | 10µM* | -11% | 24% | / | -18% | -23%
COc1ccc(CNC(=O)CCc2c(C)c3cc4c(C)coc4cc3oc2=O)cc1 | -26%[59 µM] | -10% | 22% | / | / | -18%
CC(=O)OC1CC[C@]2(C)C(CC(OC(C)=O)[C@]3(C)C2CC[C@@]2(C)C(c4ccoc4)OC(=O)C4O[C@]432)C1(C)C (some centres not stated) | -50%[2.33 µM] | / | / | / | 11% | /
